Compound activity from PubChem BioAssay.
In the library only some 19% were active in any assay of this set; here they are far more common.
IL-1B inflam inh – inhibitors of inflammasome signaling (IL-1 beta secretion); THP-1 LPS/ATP IL-1B secretion, AlphaLISA, 16 h; hits give low values; activity change, % at 57.5 µM; hit rate 4.7% among 360,000; in the data active = activity change below about -50%; inconclusive = mostly about -30% to -49%
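Secreted IL-1B measured by AlphaLISA bead assay after 16 h compound exposure of THP-1 cells; compounds (final up to 57.5 uM) added 1 h before LPS (250 ng/mL) and ATP (1.25 mM) stimulation; lower signal means less secretion.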
HT1080NT lethal – kills 2HG-producing HT-1080-NT fibrosarcoma cells; HT-1080-NT fibrosarcoma viability, CellTiter-Glo ATP luminescence, 48 h; Potency, µM (titrated, usually from 46.1 µM), inactives show at the top dose activity, negative = less viability, hits mostly cytotoxic; hit rate 1.6% among 360,000; AID 686970;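 also: NT is the 2HG producing partner of a matched IDH1 knockdown line; potency is read from the fitted curve at half-maximal effect; 0% = DMSO-treated cells and -100% = media-only wells without cells; nearly all actives have a fitted effect of over 55% in size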
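Viability of the 2HG-overproducing fibrosarcoma line after 48 hours of compound exposure at 37 degrees C was determined by luminescence with CellTiter-Glo, and concentration-effect curves were then fitted and categorized.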
HT1080 IDH1KD tx – kills HT-1080 cells with IDH1 knockdown; HT-1080 IDH1 knockdown viability, ATP luminescence, 48 h; hit rate 2% among 360,000; Potency, µM (doses to about 46.1 µM), for inactives: at the top dose activity, negative = toxicity, most hits filed as cytotoxic;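 also: potency is read from the fitted curve at half-maximal effect; 0% = DMSO wells and -100% = cell-free medium wells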
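% activity derives from luminescence (CellTiter-Glo), normalised to DMSO and no-cell wells. HT-1080-IDH1KD cells, 750/well, had 48 h compound exposure at 37 °C.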
TDP1 cell CPT – DT40-hTDP1 cell growth loss with CPT; Potency, µM (top dose mostly 46.2 µM), for the others: at the highest dose activity change, negative = growth inhibition, hits mostly inhibitors; AID 686979; chicken DT40 Tdp1-/-;hTDP1 cells + 20 nM CPT, ATP luminescence, 48 h; hit rate 12% among 420,000; also: potency is read from the fitted curve at half-maximal effect; nearly all actives have a fitted effect of over 55% in size
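Cell growth measured by CellTiter-Glo luminescence after a minimum 48 h, 37 C compound exposure with 20 nM CPT in Tdp1-knockout DT40 cells stably expressing hTDP1, seeded 400/well; qHTS titration format.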
DT40 TDP1 no CPT – qHTS for Inhibitors of human tyrosyl-DNA phosphodiesterase 1 (TDP1): qHTS in cells in absence of CPT | DT40 Tdp1-/- hTDP1 cells, no CPT, ATP luminescence, 48 h | Potency, µM (series often up to 46.2 µM), inactives show at the highest dose activity change, negative = growth inhibition, most hits filed as inhibitors | hit rate 15% among 420,000 | AID 686978, 2013; also: potency is read from the fitted curve at half-maximal effect; nearly all actives have a fitted effect of over 55% in size
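Readout: luminescence from CellTiter-Glo after 30 min in the dark at RT. Cells: DT40 Tdp1-/- with stable hTDP1, 400/well. Exposure: compounds alone, ≥48 hr, 37 °C.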
* marks the source's active call; other numbers are inactive results; ? = inconclusive; . = no result shown; ! = not confirmed by another sample; [ ] = dose if it differs, or a comment. Unless noted, calls follow the shape of the dose curve; as a rule, active = well fitted curve in the direction sought with a large enough effect; inconclusive = small, poorly fitted or top-dose-only effect, or another doubt; inactive = no such curve, though single readings can be large; an effect the other way counts as inactive or inconclusive. Unless noted, % is scaled to controls: 0 for no effect and ±100 for the full control effect.

SMILES	IL-1B inflam inh	HT1080NT lethal	HT1080 IDH1KD tx	TDP1 cell CPT	DT40 TDP1 no CPT
CCc1nc2c(sc3nc4c(cc32)COC(C)(C)C4)c(=O)n1Cc1ccco1	0.0	?	13.3%[9.24 µM]	23.1µM*	23.1µM*
COc1cccc(C(C)(O)c2nc(-c3ccc(N(C)C)cc3)cs2)c1 (stereo not drawn)	-18.9	?	?	18.4µM*	20.6µM*
Nc1ccn(Cc2ccccc2)n1	5.9	0.6%	-0.6%	4.0%	2.9%
CCOc1ccc(CCNC(=O)Cc2ccc(NC(=O)C3=C(C)OCCS3)cc2)cc1	-1.3	-4.5%	0.5%	?	?
CCCCn1nnnc1C(c1ccccc1)N1CCN(C(=O)c2ccco2)CC1 (stereo not drawn)	19.6	13.9%	3.0%	-4.7%	-20.5%
Cc1cc(C)n(C(C)CC(=O)N2CCc3ccccc32)n1 (stereo not drawn)	39.5	4.8%	3.6%	-2.7%	?
c1ccc(Nc2nc3ccccc3o2)cc1	18.5	5.7%	-18.1%	-24.7%	-8.0%
CCc1cc(SC#N)ccc1N	-102.3*	-5.1%	-29.3%	-24.6%	?
CC1(C)Cc2nc3sc4c(SCC(=O)O)ncnc4c3cc2CO1	-7.5	3.8%	24.3%	-1.8%	?
COc1cc(NS(=O)(=O)c2ccc(NC(=S)NC(=O)c3sc4cc(F)ccc4c3Cl)cc2)nc(OC)n1	-50.4*	7.2%	-1.3%	-3.7%	-28.5%
O=C(c1cc(-c2ccccc2)nc2ccccc12)N1CCCC1	-3.0	0.0%	-5.0%	-1.2%	-21.6%
Cc1nc2c(OCc3ccc(F)cc3)cccn2c1N(C)C(=O)CCC1CCCC1	-24.7	?	?	?	23.1µM*
COC(=O)CCC(=O)Nc1cc(OC)c(OC)cc1Cc1nccc2cc(OC)c(OC)cc12	-9.3	1.2%	14.8%	7.2%	4.3%
O=C(Nc1ccc(N2CCN(C(=O)c3cccs3)CC2)cc1)c1ccccc1Cl	-56.8*	?	9.2µM*	14.6µM*	11.6µM*
CN(Cc1ccccc1)C(=O)c1ccc(Cl)c([N+](=O)[O-])c1	-89.9*	-0.8%	6.9%	?	?
Cn1c(SCC(=O)N/N=C/c2ccc([N+](=O)[O-])s2)nnc1-c1ccc(Cl)cc1	?	?	?	13µM*	20.6µM*
COc1cc(-c2nc3c[n+](CC(=O)c4ccccc4)ccc3n2C)cc(OC)c1OC	4.7	19.1%	23.1%	4.1%	-2.0%
N#CC1(NC(=O)CN2c3cccc4cccc(c34)S2(=O)=O)CCCCC1	-1.5	-2.4%	-14.0%	-12.6%	-27.8%
COc1ccc(NC(=O)Nc2cccc3c2O[C@H](CN(C)C(=O)Nc2ccc(C(F)(F)F)cc2)[C@@H](C)CN([C@H](C)CO)C3=O)cc1	-16.7	-15.9%	-18.8%	25.9µM*	16.4µM*
Cn1cc(/C=C2/SC(=O)N(c3ccccc3)C2=O)c2ccccc21	4.3	5.3%	3.5%	-6.7%	-27.0%
CC(C)NC(=S)N/N=C1\CCCCC1C1CCCCC1 (stereo not drawn)	-0.1	3.6%	-8.0%	5.8µM*	2.91µM*
CCCN1CNc2c(c(=O)[nH]c(=S)n2CCc2cccc(OC)c2OC)C1	.	2.3%	12.8%	-14.6%	-29.0%
O=C(COc1ccccc1)NCc1ccccc1	19.7	11.0%	9.7%	4.6%	-6.6%
Cc1ccc(C(=O)NNC(=O)c2ccccc2O)cc1S(=O)(=O)N1CCCCC1	38.4	-0.6%	-12.2%	16.4µM*	?
COc1ccc(N2CCN(C(=O)COCc3cc(-c4ccc5c(c4)OCO5)on3)CC2)cc1	-18.6	-3.3%	-7.9%	?	18.4µM*!
SMILES	IL-1B inflam inh	HT1080NT lethal	HT1080 IDH1KD tx	TDP1 cell CPT	DT40 TDP1 no CPT
COCCNC(=O)c1cc2c(=O)n3cccc(C)c3nc2n(Cc2ccncc2)c1=N	-5.3	-11.4%	-1.5%	?	?
CCOC(=O)c1c(C)[nH]c(C(=O)COC(=O)CSCC(=O)N(CC)CC)c1C	24.8	1.5%	0.5%	-14.4%	0.9%
Cc1cnc(NC(=O)CC(C)c2ccccc2)s1 (stereo not drawn)	35.8	?	?	6.51µM*	5.17µM*
CN(C)CCCN(C(=O)c1ccc2c(c1)CCCC2)c1nc2ccc(Cl)cc2s1	-123.5*	?	?	14.6µM*	14.6µM*
COc1cc2c(cc1OC)[C@@H](NC(=O)C(C)C)[C@H](O)C2	-6.1	-1.0%	0.0%	-12.3%	5.8%
COc1ccc(CN2CCNC(=O)C2CC(=O)NCc2cnn(C)c2)cc1OC (stereo not drawn)	-2.5	0.0%	1.0%	-7.3%	-8.4%
CCCNC(=O)C1(C)CCCN(Cc2ccccc2-c2ccccc2)C1 (stereo not drawn)	22.8	?	3.0%	?	?
